Test results published in the supplement of paper PMC11417369.
Over roughly 25,000 sequences, “ln(normalized median fluorescence intensity)” has its median near 6.7; the highest 2% begin near 10. For the sample, the highest values were picked, then their nearest neighbours and some sequences at random.

tested on: PfHDP1 homeodomain (GST-tagged); assay: gcPBM binding intensity (ln(normalized median fluorescence intensity)); higher = stronger DNA binding
Method in brief: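 An Agilent 4 × 180k array of primer-extended double-stranded 36-bp intergenic genomic probes, with negative controls, was incubated for 1 h with GST-tagged P. falciparum DNA-binding domains expressed in E. coli. Alexa488 anti-GST antibody detected bound protein, scanned at 488 nm. Binding intensity is the highest Masliner-normalised natural-log median intensity across replicate spots of either probe orientation.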

Question: Which “gcPBM binding intensity (ln)” value does the source give for “CATACATACCTATATACACACATATAAAATAATATA [CACACA_site7290]” here?
Answer: Its value is 6.97.

Question: “TGTGTATATGTGCAAAGTACAAAAAAGAAATTATTT [XGTACX_site7569]” was tested. Which “gcPBM binding intensity (ln)” value did it give?
Answer: The value was 9.87.

Question: Which “gcPBM binding intensity (ln)” value does the source give for “TTTTTTTCTAATTATGCACACATATCAAAATATTCA [CACACA_site8886]” here?
Answer: The value was 10.2.

Question: “TCAATAAATATACATACATGCATACATACATACATA [TGCATGCA_site197]” was tested. Which “gcPBM binding intensity (ln)” value did it give?
Answer: Its value is 6.53.

Question: “TTTTTTTATCAATGTTGTACTTTTTTTTTTTTCCAT [XGTACX_site8864]” was tested. Which “gcPBM binding intensity (ln)” value did it give?
Answer: Its value is 6.18.

Question: “TTTATTTATTATTAAAGTACTAAAATATATTATTAT [XGTACX_site4887]” was tested. Which “gcPBM binding intensity (ln)” value did it give?
Answer: Its value is 6.24.

Question: “TATACACATATATAAAGTACATATATGTGTAAAAAA [XGTACX_site8582]” was tested. Which “gcPBM binding intensity (ln)” value did it give?
Answer: Its value is 6.8.

Question: How did the “gcPBM binding intensity (ln)” value turn out when “TGCATAAATTTATGCACACATAAAAAAAAAAAAAAA [CACACA_site2923]” was run?
Answer: The value was 10.4.

Question: With “ACGCTAATTATGTGCACACAAATTAAAGGTCTACAA [CACACA_site147]” as the sequence, how does the “gcPBM binding intensity (ln)” value read?
Answer: Its value is 11.4.

Question: “TATACATATGTATGCACACATACATACCCATATAAT [CACACA_site5842]” was tested. Which “gcPBM binding intensity (ln)” value did it give?
Answer: The value was 9.42.

Question: Which “gcPBM binding intensity (ln)” value does the source give for “ATCAACATCTAACATTGTACATGTGATGTGTAAAAG [XGTACX_site547]” here?
Answer: Its value is 6.69.

Question: How did the “gcPBM binding intensity (ln)” value turn out when “TGGGCACCCATATACACACACAAATACAATGATAAA [CACACA_site4762]” was run?
Answer: The value was 6.48.

Question: With “AACTGTACAATTTTTGTGCACAATAATTATTAATAT [GTGCAC_site9462]” as the sequence, how does the “gcPBM binding intensity (ln)” value read?
Answer: The value was 11.

Question: For “TATTATAATTTTATATGTACACATATATAAATATAT [XGTACX_site4054]”, which “gcPBM binding intensity (ln)” value is on record?
Answer: The value was 6.29.

Question: “GTCCTCATCCACTATGCACACAAAAAAGAAATACAC [CACACA_site9131]” was tested. Which “gcPBM binding intensity (ln)” value did it give?
Answer: Its value is 10.5.

Question: Which “gcPBM binding intensity (ln)” value does the source give for “TATGTTCCTTTTTGTTGTACTGAAAAATTATGTTCA [XGTACX_site3981]” here?
Answer: The value was 6.61.

Question: Which “gcPBM binding intensity (ln)” value does the source give for “TGTTTGTAATTATGTATGCACTTTTTTGTATGTGTG [GTGCAC_site9668]” here?
Answer: The value was 7.52.

Question: How did the “gcPBM binding intensity (ln)” value turn out when “TATATATATATATATTGTACTAATTGTGCAAATGAG [XGTACX_site682]” was run?
Answer: Its value is 10.9.

Question: With “ATACATTTATTGTATTGTACATAATATTATATATTC [XGTACX_site7115]” as the sequence, how does the “gcPBM binding intensity (ln)” value read?
Answer: The value was 6.55.

Question: How did the “gcPBM binding intensity (ln)” value turn out when “ATATATATGTGAAAATCACACATTGCTTATCTGTAA [CACACA_site6044]” was run?
Answer: The value was 6.3.

Question: Which “gcPBM binding intensity (ln)” value does the source give for “TTAATATGTTTAACCATTTTACATAAATTGATTTGT [CACACA_negctrl_site1100]” here?
Answer: The value was 6.3.

Question: “GGTGCACCCATATACACACACAAATACAATGATAAA [CACACA_site1132]” was tested. Which “gcPBM binding intensity (ln)” value did it give?
Answer: Its value is 10.2.

Question: How did the “gcPBM binding intensity (ln)” value turn out when “ATATAATATATGTATACACACATATTATATAATATT [CACACA_site3699]” was run?
Answer: The value was 6.46.

Question: How did the “gcPBM binding intensity (ln)” value turn out when “TTTTGGCTGATCAGATTTAACAAAAAAAAAAAAAAA [CACACA_negctrl_site671]” was run?
Answer: The value was 6.06.

Question: “TTTTTTTTTTTTTTTGCACACTATATTTAATATAAG [CACACA_site2444]” was tested. Which “gcPBM binding intensity (ln)” value did it give?
Answer: The value was 9.31.

Question: For “CATTATGTTGTAAATACACACATACATATACATACA [CACACA_site8143]”, which “gcPBM binding intensity (ln)” value is on record?
Answer: The value was 6.76.

Question: Which “gcPBM binding intensity (ln)” value does the source give for “TTATAAAATGGGCAAACACACACAAAAAAAAGATAT [CACACA_site8476]” here?
Answer: Its value is 7.42.

Question: Which “gcPBM binding intensity (ln)” value does the source give for “TTTCTTCTGCATTATGCACACTATAATTCGTTAAAA [CACACA_site5568]” here?
Answer: The value was 10.5.

Question: For “AATAAAAAAAAATGCACACATATATATATATATATA [CACACA_site2421]”, which “gcPBM binding intensity (ln)” value is on record?
Answer: The value was 9.87.

Question: Which “gcPBM binding intensity (ln)” value does the source give for “TTATTTTATTTTTGTGCACACTGATAAATTGAAAAG [CACACA_site2949]” here?
Answer: The value was 11.2.

Question: With “TTTTATCACATTATTGCACACACATAAAGAAAAAAA [CACACA_site8922]” as the sequence, how does the “gcPBM binding intensity (ln)” value read?
Answer: Its value is 9.63.

Question: How did the “gcPBM binding intensity (ln)” value turn out when “TTATGGAAAAATATAACACACAATGATTTTTTATAA [CACACA_site1831]” was run?
Answer: The value was 6.33.

Question: Which “gcPBM binding intensity (ln)” value does the source give for “TTTAATAATTATTAAAGTACAAAATAAATATTGAAT [XGTACX_site7538]” here?
Answer: Its value is 6.7.

Question: “TTGTATTGTATATGCACACATAGAACACTTTTTTTT [CACACA_site4133]” was tested. Which “gcPBM binding intensity (ln)” value did it give?
Answer: Its value is 8.44.

Question: For “ACAAATAAATAAATATGTACTTAATTATATAATTGA [XGTACX_site5626]”, which “gcPBM binding intensity (ln)” value is on record?
Answer: The value was 6.16.

Question: For “CATATATATATATATACACACATATATATTTTCTTT [CACACA_site1457]”, which “gcPBM binding intensity (ln)” value is on record?
Answer: Its value is 7.04.

Question: For “AAATATAAAGTGCACACACACAAAAAAAGAAAAAAA [CACACA_site6452]”, which “gcPBM binding intensity (ln)” value is on record?
Answer: Its value is 8.92.

Question: With “AATATTATTTATATTTGTACACAGTAATATAAAATA [XGTACX_site4884]” as the sequence, how does the “gcPBM binding intensity (ln)” value read?
Answer: The value was 6.25.

Question: “ATTTGCTCACAAGAAGCACACAAAAAAAGAAAAAAA [CACACA_site9338]” was tested. Which “gcPBM binding intensity (ln)” value did it give?
Answer: Its value is 7.34.

Question: “TTAATTATAAGAAAAAGTACTCATTACATTATAGAA [XGTACX_site678]” was tested. Which “gcPBM binding intensity (ln)” value did it give?
Answer: Its value is 6.12.

Question: For “ATATTCTAAATAAAGGGTACACAAAAATAATTAAAG [XGTACX_site5529]”, which “gcPBM binding intensity (ln)” value is on record?
Answer: The value was 6.9.

Question: Which “gcPBM binding intensity (ln)” value does the source give for “ATTTGATAGACACATGCACACATGCAATACTTTATT [CACACA_site5633]” here?
Answer: Its value is 9.05.

Question: “AAAATTAAAATAGTAATACACACTTCATAGGAAATG [CACACA_site1762]” was tested. Which “gcPBM binding intensity (ln)” value did it give?
Answer: The value was 6.02.

Question: “ATGAAAAAAAGACATGCATGTAAATATAAATTGCTT [TGCATGCA_site504]” was tested. Which “gcPBM binding intensity (ln)” value did it give?
Answer: The value was 6.68.

Question: Which “gcPBM binding intensity (ln)” value does the source give for “ATATGTAGAAGTAATGCACACATATGTATATATATA [CACACA_site8796]” here?
Answer: The value was 10.3.

Question: How did the “gcPBM binding intensity (ln)” value turn out when “TATATACATATATGCACACAAAAAAATATATATTTT [CACACA_site1729]” was run?
Answer: The value was 10.1.

Question: How did the “gcPBM binding intensity (ln)” value turn out when “ATACATATGGTGGATCGTACATATATATAATATGTA [XGTACX_site8631]” was run?
Answer: Its value is 6.5.

Question: With “ATTTTTCTAAAATACTGTACAAAGGTGCATAAAAAG [XGTACX_site4425]” as the sequence, how does the “gcPBM binding intensity (ln)” value read?
Answer: The value was 11.1.

Question: How did the “gcPBM binding intensity (ln)” value turn out when “ATATATATTTTTTAAACACACACATAAATATTTGTG [CACACA_site8936]” was run?
Answer: Its value is 6.94.

Question: For “ATTTTTTTTTTTTTATGTACATATAGGTGCAAATCA [XGTACX_site6748]”, which “gcPBM binding intensity (ln)” value is on record?
Answer: Its value is 11.1.

Question: Which “gcPBM binding intensity (ln)” value does the source give for “ACCCATTGCTCACGTGCACACATAGAAAAATAATTC [CACACA_site4389]” here?
Answer: Its value is 10.7.

Question: “ATATATATATATATTACACACTTTTTCTTTTTTTTT [CACACA_site2780]” was tested. Which “gcPBM binding intensity (ln)” value did it give?
Answer: The value was 9.01.

Question: For “CTTTTAAATTATTTTTGTACATAATTATATATATAT [XGTACX_site4128]”, which “gcPBM binding intensity (ln)” value is on record?
Answer: The value was 8.27.

Question: With “ATATAAAAAAATTGCACACATAAATATATACATATA [CACACA_site1218]” as the sequence, how does the “gcPBM binding intensity (ln)” value read?
Answer: The value was 10.1.

Question: “CCTATTTATATATACACACACATATATAAATAAATA [CACACA_site2991]” was tested. Which “gcPBM binding intensity (ln)” value did it give?
Answer: The value was 6.95.

Question: With ATATTTAAAAATATAGTGCAATTATTCTAATGTGTT as the sequence, how does the “gcPBM binding intensity (ln)” value read?
Answer: The value was 8.89.

Question: For “ATTGTATGCACGTCTGCACACTTTTTTTTTTTTTTT [CACACA_site2082]”, which “gcPBM binding intensity (ln)” value is on record?
Answer: Its value is 11.

Question: Which “gcPBM binding intensity (ln)” value does the source give for “TATATATCAAAAATATGTACACAGAAATATATATTA [XGTACX_site6997]” here?
Answer: Its value is 6.96.

Question: How did the “gcPBM binding intensity (ln)” value turn out when “AAATAATAAATTATAACACACATATATATATATATA [CACACA_site4045]” was run?
Answer: The value was 9.33.

Question: With “AAAAAAAAAAGAAACACACACATATATATATATAAT [CACACA_site5052]” as the sequence, how does the “gcPBM binding intensity (ln)” value read?
Answer: Its value is 6.7.

Question: “AATATATCTTATTTAACACACACAAAGAAAATAGAA [CACACA_site9242]” was tested. Which “gcPBM binding intensity (ln)” value did it give?
Answer: Its value is 7.34.
